Substitutions are numbered along the chain they refer to.
Molecular target: T1, SALL4 ZFC4 R900W (HT-SELEX) (Mus musculus, UniProt Q8BX22 870-940, R900W)
T1 sequence: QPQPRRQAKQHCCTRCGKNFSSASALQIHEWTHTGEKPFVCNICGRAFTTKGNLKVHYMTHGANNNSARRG
Experiment: HT-SELEX; high values mean tight binding
Conditions: protein: recombinant; vector His6-GST; dsDNA, one strand shown
Summary of the method: (§1)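 Up to 6 cycles of selection were run in triplicate. In each, purified recombinant mouse SALL4 zinc finger cluster 4 (residues 870–940, 1 µg) was incubated with library DNA (1.5 µg first cycle, 200 ng later) in 100 µl of 10 mM Tris–HCl pH 7.5, 50 mM NaCl, poly(dI-dC), DTT for 10 min at room temperature, then complexes were captured on Ni2+ beads, washed and PCR-amplified; final pools were MiSeq-sequenced and scanned for 6-mers. Binding signal is each canonical k-mer's read fraction as fold change versus the initial random library.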

| Sequence | binding signal |
| --- | --- |
| GGTTGA | 0.876 ± 0.0229 fold-change vs cycle 0 |
| GAATCC | 0.935 ± 0.0194 fold-change vs cycle 0 |
| ACAATA | 1.92 ± 0.0865 fold-change vs cycle 0 |
| AACGCA | 0.544 ± 0.00766 fold-change vs cycle 0 |
| CGGTAA | 0.74 ± 0.026 fold-change vs cycle 0 |
| AACCAC | 0.83 ± 0.0479 fold-change vs cycle 0 |
| CCTCAA | 0.864 ± 0.0329 fold-change vs cycle 0 |
| AGCATG | 0.806 ± 0.0264 fold-change vs cycle 0 |
| CACAGG | 0.527 ± 0.0297 fold-change vs cycle 0 |
| AGGGCA | 0.354 ± 0.00942 fold-change vs cycle 0 |
| CGTGAA | 0.776 ± 0.0286 fold-change vs cycle 0 |
| CCCTGA | 0.574 ± 0.0156 fold-change vs cycle 0 |
| GATGAC | 0.962 ± 0.0544 fold-change vs cycle 0 |
| TCCGGA | 0.451 ± 0.0492 fold-change vs cycle 0 |
| TGGTAA | 1.47 ± 0.055 fold-change vs cycle 0 |
| AGGATC | 1.01 ± 0.0497 fold-change vs cycle 0 |
| GAGTTA | 1.52 ± 0.0183 fold-change vs cycle 0 |
| GCTAAC | 0.792 ± 0.0586 fold-change vs cycle 0 |
| CACTGA | 0.912 ± 0.0516 fold-change vs cycle 0 |
| ACTAGC | 0.764 ± 0.0235 fold-change vs cycle 0 |

Molecular target: T2, SALL4 ZFC4 G921D (HT-SELEX) (Mus musculus, UniProt Q8BX22 870-940, G921D)
T2 sequence: T1 sequence with W31R, G52D
Experiment: HT-SELEX; high values mean tight binding
Conditions: protein: recombinant; vector His6-GST; dsDNA, one strand shown
Summary of the method: as §1

| Sequence | binding signal |
| --- | --- |
| TAGGAA | 1.41 ± 0.0855 fold-change vs cycle 0 |
| AAGATA | 1.9 ± 0.223 fold-change vs cycle 0 |
| GAAACC | 0.916 ± 0.0216 fold-change vs cycle 0 |
| ATAAGG | 1.46 ± 0.077 fold-change vs cycle 0 |
| AACCCC | 0.617 ± 0.0497 fold-change vs cycle 0 |
| CAAAAA | 1.35 ± 0.0641 fold-change vs cycle 0 |
| TAGCCA | 0.733 ± 0.0537 fold-change vs cycle 0 |
| CATGTA | 1.35 ± 0.123 fold-change vs cycle 0 |
| CCTCTA | 0.953 ± 0.0421 fold-change vs cycle 0 |
| ACTCAT | 1.47 ± 0.11 fold-change vs cycle 0 |
| AATGAT | 1.94 ± 0.238 fold-change vs cycle 0 |
| AGATAA | 1.87 ± 0.206 fold-change vs cycle 0 |
| CCGGAA | 0.491 ± 0.0897 fold-change vs cycle 0 |
| GGAGAC | 0.671 ± 0.0455 fold-change vs cycle 0 |
| CTTTTA | 1.63 ± 0.122 fold-change vs cycle 0 |
| GAAAGA | 1.36 ± 0.0863 fold-change vs cycle 0 |
| ACTCAA | 1.35 ± 0.0924 fold-change vs cycle 0 |
| AGCCCT | 0.56 ± 0.0891 fold-change vs cycle 0 |
| ATATCA | 1.83 ± 0.136 fold-change vs cycle 0 |
| GTTACA | 1.37 ± 0.0864 fold-change vs cycle 0 |

| Sequence | binding signal |
| --- | --- |
| GGTTGA | 0.9303 ± 0.00634 fold-change vs cycle 0 |
| GAATCC | 0.989 ± 0.0139 fold-change vs cycle 0 |
| ACAATA | 1.71 ± 0.156 fold-change vs cycle 0 |
| AACGCA | 0.669 ± 0.0225 fold-change vs cycle 0 |
| CGGTAA | 0.792 ± 0.0302 fold-change vs cycle 0 |
| AACCAC | 0.879 ± 0.0101 fold-change vs cycle 0 |
| CCTCAA | 0.951 ± 0.0279 fold-change vs cycle 0 |
| AGCATG | 0.882 ± 0.0429 fold-change vs cycle 0 |
| CACAGG | 0.624 ± 0.0533 fold-change vs cycle 0 |
| AGGGCA | 0.51 ± 0.0852 fold-change vs cycle 0 |
| CGTGAA | 0.834 ± 0.041 fold-change vs cycle 0 |
| CCCTGA | 0.665 ± 0.0261 fold-change vs cycle 0 |
| GATGAC | 1.01 ± 0.0406 fold-change vs cycle 0 |
| TCCGGA | 0.552 ± 0.107 fold-change vs cycle 0 |
| TGGTAA | 1.4 ± 0.0814 fold-change vs cycle 0 |
| AGGATC | 1.07 ± 0.0215 fold-change vs cycle 0 |
| GAGTTA | 1.45 ± 0.0562 fold-change vs cycle 0 |
| GCTAAC | 0.89 ± 0.0355 fold-change vs cycle 0 |
| CACTGA | 0.949 ± 0.00436 fold-change vs cycle 0 |
| ACTAGC | 0.825 ± 0.0195 fold-change vs cycle 0 |

— PMC9838217, “Structure of SALL4 zinc finger domain reveals link between AT-rich DNA binding and Okihiro syndrome”
